Drawing on the supplement of paper PMC8007513, this text covers growth yield for 40 compounds.

The assay has as its system Trichoderma virens ATCC 9645. Put plainly: growth yield (OD600) with compound + IPBC relative to untreated control; higher = less growth inhibition. Particulars: compound concentration: 100 uM, IPBC concentration: 200 ng/ml. The method in brief:
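Growth appears as means of duplicate screens, relative to the control containing neither agent. To obtain it, OD600 was read on a BioTek EL800 at 40 h and 72 h. The cultures were 100 μl aliquots in 96-well plates at 30 °C, holding Trichoderma virens ATCC 9645 spores at 15,000 spores ml^−1 in potato dextrose broth, library compounds at 100 μM final, and, in some wells, a biocide at 200 ng ml^−1.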

Structures can show the parent of a compound that is named as a salt. ± gives the standard error. About 130 (10%) of roughly 1,300 compounds showed an effect of 50% or more. This is one part of a sample in which strong results are shown more often than they occur.

`CN(CCOc1ccc(CC2SC(=O)NC2=O)cc1)c1ccccn1` (stereo not given) [Rosiglitazone Hydrochloride] + CCCCNC(=O)OCC#CI [3-iodo-2-propynyl butylcarbamate (IPBC)]: the growth yield runs as follows: (40 h) 76.4 ± 7.5%; (72 h) 82.6 ± 6.1%.
As for `CCCOc1ccccc1-c1nc2[nH]nnc2c(=O)[nH]1` [Zaprinast] + CCCCNC(=O)OCC#CI [3-iodo-2-propynyl butylcarbamate (IPBC)], the growth yield amounted to 87.2 ± 0.79% (40 h) and 98.7 ± 1.1% (72 h).
As for `N[C@@H]1CCCCN(c2c(F)cc3c(=O)c(C(=O)O)cn(C4CC4)c3c2Cl)C1` [Besifloxacin hydrochloride] + CCCCNC(=O)OCC#CI [3-iodo-2-propynyl butylcarbamate (IPBC)], the growth yield is, setting by setting: (40 h) 88.5 ± 2.7%; (72 h) 88.1 ± 2.7%.
The like results for `COc1cc(C(=O)NCc2ccc(OCCN(C)C)cc2)cc(OC)c1OC` [Trimethobenzamide hydrochloride] + CCCCNC(=O)OCC#CI [3-iodo-2-propynyl butylcarbamate (IPBC)] were, in that order, 90.2 ± 1.3% and 91.3 ± 2.8%.
The like results for `CN(C)CCOc1ccc(/C(=C(/CCCl)c2ccccc2)c2ccccc2)cc1` [Toremifene] + CCCCNC(=O)OCC#CI [3-iodo-2-propynyl butylcarbamate (IPBC)] were, in that order, 3.49 ± 0.95% and 3.15 ± 0.42%.
`COc1ccc(C(=O)NCc2ccc(OCCN(C)C)cc2)cc1OC` [Itopride] + CCCCNC(=O)OCC#CI [3-iodo-2-propynyl butylcarbamate (IPBC)]: the growth yield is 107 ± 1.1% (40 h) and 102% (72 h).
As to `CN(C)CCOC(=O)COc1ccc(Cl)cc1` [Meclofenoxate hydrochloride] + CCCCNC(=O)OCC#CI [3-iodo-2-propynyl butylcarbamate (IPBC)], the growth yield runs as follows: (40 h) 93.2 ± 3.3%; (72 h) 96.7 ± 2.1%.
As for `CCN(CC)CCOC(=O)C(c1ccccc1)c1ccccc1` [Adiphenine hydrochloride] + CCCCNC(=O)OCC#CI [3-iodo-2-propynyl butylcarbamate (IPBC)], the growth yield reads like this: (40 h) 87.2 ± 1.4%; (72 h) 92.8 ± 1.4%.
For the compound `CCN(CC)CCOc1ccc(C(=C(Cl)c2ccccc2)c2ccccc2)cc1` [Clomiphene citrate (Z,E)] + CCCCNC(=O)OCC#CI [3-iodo-2-propynyl butylcarbamate (IPBC)], the growth yield (40 h) stood at 3.02 ± 0.16% and the growth yield (72 h) turned out to be 2.94%.
Regarding `CN(C)CCOC(c1ccccc1)c1ccccc1` [Diphenhydramine hydrochloride] + CCCCNC(=O)OCC#CI [3-iodo-2-propynyl butylcarbamate (IPBC)], the growth yield was 87.2 ± 2.1% (40 h) and 94 ± 2.1% (72 h).
Turning to `CC/C(=C(\c1ccccc1)c1ccc(OCCN(C)C)cc1)c1ccccc1` [Tamoxifen citrate] + CCCCNC(=O)OCC#CI [3-iodo-2-propynyl butylcarbamate (IPBC)], the growth yield reads like this: (40 h) 3.34 ± 0.48%; (72 h) 3.36 ± 0.63%.
For the compound `COc1ccc(C(Cl)=C(c2ccc(OC)cc2)c2ccc(OC)cc2)cc1` [Chlorotrianisene] + CCCCNC(=O)OCC#CI [3-iodo-2-propynyl butylcarbamate (IPBC)], the growth yield by setting is: (40 h) 103 ± 17%; (72 h) 101 ± 11%.
In the same order, the values of `CCN(CC)CCNC(=O)c1cc(Br)c(N)cc1OC` [Bromopride] + CCCCNC(=O)OCC#CI [3-iodo-2-propynyl butylcarbamate (IPBC)] are 92.6 ± 14% and 93.8 ± 7.5%.
`CCCOc1cc(N)ccc1C(=O)OCCN(CC)CC` [Propoxycaine hydrochloride] + CCCCNC(=O)OCC#CI [3-iodo-2-propynyl butylcarbamate (IPBC)]: the growth yield (40 h) came out at 86.7% and the growth yield (72 h) was 88.73 ± 0.42%.
Regarding `CCC1(C)CC(=O)NC1=O` (stereo not given) [Ethosuximide] + CCCCNC(=O)OCC#CI [3-iodo-2-propynyl butylcarbamate (IPBC)], the growth yield by setting is: (40 h) 94.8 ± 2.1%; (72 h) 97.85 ± 0.94%.
As to `CN1CCN(C2=Nc3ccccc3Oc3ccc(Cl)cc32)CC1` [Loxapine succinate] + CCCCNC(=O)OCC#CI [3-iodo-2-propynyl butylcarbamate (IPBC)], the growth yield stood at 71.8 ± 2.2% (40 h) and 91.87 ± 0.84% (72 h).
Regarding `CC(=O)N(CC(C)C(=O)O)c1c(I)cc(I)c(N)c1I` (stereo not given) [Iocetamic acid] + CCCCNC(=O)OCC#CI [3-iodo-2-propynyl butylcarbamate (IPBC)], the growth yield runs as follows: (40 h) 107 ± 18%; (72 h) 102 ± 11%.
In the same order, the values of `C#C[C@]1(O)CC[C@H]2[C@@H]3[C@H](C)CC4=C(CCC(=O)C4)[C@H]3CC[C@@]21C` [Tibolone] + CCCCNC(=O)OCC#CI [3-iodo-2-propynyl butylcarbamate (IPBC)] are 80.1 ± 2.9% and 90.09 ± 0.1%.
Consider `Cc1ccc(-c2cc(C(F)(F)F)nn2-c2ccc(S(N)(=O)=O)cc2)cc1` [Celecoxib] + CCCCNC(=O)OCC#CI [3-iodo-2-propynyl butylcarbamate (IPBC)], for which the growth yield stood at 57.8 ± 0.64% (40 h) and 78.76 ± 0.73% (72 h).
Consider `C[C@]12CC[C@@H]3c4ccc(OC(=O)N(CCCl)CCCl)cc4CC[C@H]3[C@@H]1CC[C@@H]2O` [Estramustine] + CCCCNC(=O)OCC#CI [3-iodo-2-propynyl butylcarbamate (IPBC)], for which the growth yield reads like this: (40 h) 97.8 ± 4.5%; (72 h) 98.1 ± 4.7%.
The like results for `CC(C)NNC(=O)c1ccncc1` [Iproniazide phosphate] + CCCCNC(=O)OCC#CI [3-iodo-2-propynyl butylcarbamate (IPBC)] were, in that order, 89.3 ± 0.95% and 99 ± 0.84%.
As to `Oc1ccc(OCc2ccccc2)cc1` [Monobenzone] + CCCCNC(=O)OCC#CI [3-iodo-2-propynyl butylcarbamate (IPBC)], the growth yield by setting is: (40 h) 50.7 ± 6.5%; (72 h) 63 ± 4.3%.
In the case of `CCCCN(CCCC)CCCOC(=O)c1ccc(N)cc1` [Butacaine] + CCCCNC(=O)OCC#CI [3-iodo-2-propynyl butylcarbamate (IPBC)], the growth yield amounted to 106 ± 9.2% (40 h) and 105 ± 8.7% (72 h).
`CCCCOC(=O)c1ccc(N)cc1` [Butamben] + CCCCNC(=O)OCC#CI [3-iodo-2-propynyl butylcarbamate (IPBC)]: the growth yield by setting is: (40 h) 53.53 ± 0.16%; (72 h) 70.7 ± 3.4%.
In the case of `CCCCOC(=O)c1ccc(O)cc1` [Butylparaben] + CCCCNC(=O)OCC#CI [3-iodo-2-propynyl butylcarbamate (IPBC)], the growth yield runs as follows: (40 h) 27.5 ± 1.8%; (72 h) 46.9 ± 3.2%.
In the case of `NNc1nncc2ccccc12` [Hydralazine hydrochloride] + CCCCNC(=O)OCC#CI [3-iodo-2-propynyl butylcarbamate (IPBC)], the growth yield reads like this: (40 h) 120 ± 6.8%; (72 h) 125 ± 11%.
In the same order, the values of `Cc1cc(C2CCCCC2)n(O)c(=O)c1` [Ciclopirox ethanolamine] + CCCCNC(=O)OCC#CI [3-iodo-2-propynyl butylcarbamate (IPBC)] are 3.49 ± 0.32% and 2.83 ± 0.32%.
For `CCOC(=O)[C@H](CCc1ccccc1)N[C@@H](C)C(=O)N1[C@H](C(=O)O)C[C@@H]2CCC[C@@H]21` [Ramipril] + CCCCNC(=O)OCC#CI [3-iodo-2-propynyl butylcarbamate (IPBC)], the growth yield (40 h) was determined as 95 ± 3.2% and the growth yield (72 h) was 96 ± 3.9%.
In the case of `CC1(C)O[C@@H]2C[C@H]3[C@@H]4CCC5=CC(=O)C=C[C@]5(C)[C@H]4[C@@H](O)C[C@]3(C)[C@]2(C(=O)CO)O1` [Desonide] + CCCCNC(=O)OCC#CI [3-iodo-2-propynyl butylcarbamate (IPBC)], the growth yield stood at 107 ± 5.9% (40 h) and 103 ± 3.9% (72 h).
Turning to `C[C@@H]1CC[C@H]2[C@@H](C)C(=O)O[C@@H]3O[C@@]4(C)CC[C@@H]1[C@]32OO4` [Artemisinin] + CCCCNC(=O)OCC#CI [3-iodo-2-propynyl butylcarbamate (IPBC)], the growth yield is 32.4 ± 1.3% (40 h) and 76.3 ± 1.1% (72 h).
Regarding `CC1(C)O[C@@H]2C[C@H]3[C@@H]4CCC5=CC(=O)CC[C@]5(C)[C@@]4(F)[C@@H](O)C[C@]3(C)[C@]2(C(=O)CCl)O1` [Halcinonide] + CCCCNC(=O)OCC#CI [3-iodo-2-propynyl butylcarbamate (IPBC)], the growth yield reads like this: (40 h) 86.9 ± 1.1%; (72 h) 91.77 ± 0.1%.
For `COc1cnc(NS(=O)(=O)c2ccc(N)cc2)nc1` [Sulfameter] + CCCCNC(=O)OCC#CI [3-iodo-2-propynyl butylcarbamate (IPBC)], the growth yield (40 h) worked out at 101 ± 7.5% and the growth yield (72 h) worked out at 101 ± 3.5%.
The like results for `Nc1nc2c(ncn2COC(CO)CO)c(=O)[nH]1` [Ganciclovir] + CCCCNC(=O)OCC#CI [3-iodo-2-propynyl butylcarbamate (IPBC)] were, in that order, 99.9 ± 16% and 98.1 ± 10%.
For `Nc1nc2n[nH]nc2c(=O)[nH]1` [Azaguanine-8] + CCCCNC(=O)OCC#CI [3-iodo-2-propynyl butylcarbamate (IPBC)], the growth yield runs as follows: (40 h) 7.47 ± 1.1%; (72 h) 12.2 ± 0.21%.
Turning to `Nc1nc2c(ncn2COCCO)c(=O)[nH]1` [Acyclovir] + CCCCNC(=O)OCC#CI [3-iodo-2-propynyl butylcarbamate (IPBC)], the growth yield amounted to 100 ± 3.5% (40 h) and 101 ± 3.5% (72 h).
Turning to `CC(C)(C(=O)c1cccnc1)c1cccnc1` [Metyrapone] + CCCCNC(=O)OCC#CI [3-iodo-2-propynyl butylcarbamate (IPBC)], the growth yield by setting is: (40 h) 87.5 ± 1.4%; (72 h) 87.68 ± 0.84%.
Turning to `CC(=O)OCC(=O)[C@H]1CC[C@H]2[C@@H]3CC[C@H]4C[C@H](O)CC[C@]4(C)[C@H]3C(=O)C[C@]12C` [Alfadolone acetate] + CCCCNC(=O)OCC#CI [3-iodo-2-propynyl butylcarbamate (IPBC)], the growth yield runs as follows: (40 h) 90.1 ± 8.4%; (72 h) 95.4 ± 2.9%.
With `C#C[C@]1(OC(C)=O)CC[C@H]2[C@@H]3CCC4=C[C@@H](OC(C)=O)CC[C@@H]4[C@H]3CC[C@@]21C` [Ethynodiol diacetate] + CCCCNC(=O)OCC#CI [3-iodo-2-propynyl butylcarbamate (IPBC)], the growth yield came out at 80.21 ± 0.16% (40 h) and 92 ± 1.8% (72 h).
Regarding `Cc1cc2c(cc1S(N)(=O)=O)S(=O)(=O)CCC2` [Meticrane] + CCCCNC(=O)OCC#CI [3-iodo-2-propynyl butylcarbamate (IPBC)], the growth yield reads like this: (40 h) 91.8 ± 6.7%; (72 h) 91.7 ± 3.8%.
Consider `COc1ccc2c(c1)c(CC(=O)OCC(=O)O)c(C)n2C(=O)c1ccc(Cl)cc1` [Acemetacin] + CCCCNC(=O)OCC#CI [3-iodo-2-propynyl butylcarbamate (IPBC)], for which the growth yield runs as follows: (40 h) 74.18 ± 0.16%; (72 h) 84.11 ± 0.21%.
